# PubChem BioAssay
# Active and inactive are the calls of the source. Unless noted, how the calls were made is not given here.
# Columns and labels:
# [1] = test system: Wnt5a (protein binding on small-molecule microarray); assay: small molecules binding Wnt5a protein – biophysical, small-molecule microarray, 635/667 nm fluorescence, primary screen (AID 1142); settings: 635 nm fluorescence, higher = more signal;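 further: fluorescence read at 667 nm with signal to noise per printed feature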
# [2] = ATP-based viability of Huh7 replicon cells – cell-based, CellTiter-Glo luminescence, basal, 48 h, cytotoxicity control for HCV replication inhibitor project, primary screen (AID 1143); settings: higher = more signal, called active from +8 up or from −8 down;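 further: Huh7 hepatoma cells carrying a hepatitis C replication reporter with no stimulus; test concentration not given here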
# [3] = Pseudomonas biofilm growth suppression – PAO1 strain, BacTiter-Glo luminescence, LB-PBS, primary screen (AID 1144); settings: P. aeruginosa PAO1 biofilm, 12 h, higher = more signal
# [4] = basal CRE-LacZ reporter activity in PC12 – cell-based, unstimulated, primary screen (AID 1145); settings: no forskolin, luminescence, 4.5 h, higher = more signal, called active from +8 up or from −8 down
# [5] = forskolin-driven CRE-LacZ activity in PC12 – cell-based, CRE-LacZ reporter, forskolin-stimulated, primary screen (AID 1146); settings: luminescence, 4.5 h, higher = more signal, called active from +8 up or from −8 down;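 further: PC12 cells with 6xCRE LacZ reporter stimulated by forskolin 10 µM; beta-galactosidase reporter signal reflecting CREB driven transcription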
# [6] = molecular target: Streptavidin (Streptomyces avidinii) (UniProt P22629); assay: compounds binding control protein streptavidin – biophysical, small-molecule microarray, 635/667 nm fluorescence, artefact control for SMM compound annotation, primary screen (AID 1147); settings: higher = more signal;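 further: signal reflects streptavidin binding to arrayed compounds as a control protein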
# [7] = probe aInhba binding on compound microarray – biochemical, small-molecule microarray, 635/667 nm fluorescence, primary screen (AID 1148); settings: higher = more signal;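 further: score merges 667nm spot fluorescence with signal-to-noise for antibody binding to printed compounds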
# Torsin-1A (Homo sapiens) [8] = molecular target: Torsin-1A (Homo sapiens) (UniProt O14656); assay: TOR1A wild-type binding on microarray – cell lysate, small-molecule microarray, lysate, 635/667 nm, primary screen (AID 1149); settings: COS7 hTOR1A-WT lysate, 635 nm fluorescence, higher = more signal
# Torsin-1A (Homo sapiens) [9] = molecular target: Torsin-1A (Homo sapiens) (UniProt O14656); assay: torsin A mutant lysate binding on microarrays – cell lysate, small-molecule microarray, COS7 lysate, 635/667 nm fluorescence, primary screen (AID 1150); settings: COS7 hTOR1A mutant lysate, 635 nm fluorescence, higher = more signal;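 further: score pools 667 nm emission and signal to noise measuring lysate protein binding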
# [10] = test system: Sonic hedgehog protein (Shh); assay: Sonic hedgehog microarray binding compounds – biochemical, small-molecule microarray, 635/667 nm fluorescence, primary screen (AID 1151); settings: 635 nm fluorescence, higher = more signal;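 further: Shh protein binding to compounds spotted on small-molecule microarray slides; score combines spot fluorescence intensity with signal-to-noise across triplicate slides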
# [11] = optical density shifts of acrAB sulA E. coli – strain DRC41, OD650, 48 h, E. coli filamentation inducer project, primary screen (AID 1152); settings: higher = more signal, called active from +8 up or from −8 down;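 further: E. coli MC1000 strain DRC41 lacking acrAB efflux pump and sulA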
# [12] = probe aLefty1 binding on compound microarray – biochemical, small-molecule microarray, 635/667 nm fluorescence, primary screen (AID 1153); settings: higher = more signal;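 further: score merges spot fluorescence with signal-to-noise ratio from the scanned slide images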
# [13] = plasmodial surface anion channel blockers, osmotic lysis – cell-based, P. falciparum Indochina, OD700, 1 h, primary screen (AID 1154); settings: P. falciparum Indochina infected RBC osmotic lysis, higher = more signal, called active from +8 up or from −8 down
# [14] = plasmodial surface anion channel blockers, osmotic lysis – cell-based, P. falciparum Indochina, OD700, 2 h, primary screen (AID 1155);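 further: lysis reports solute entry through the parasite surface anion channel PSAC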; settings: P. falciparum Indochina infected erythrocytes, higher = more signal, called active from +8 up or from −8 down
# [15] = changes in parasitized red cell lysis, either direction – P. falciparum Indochina, OD700, 3 h, PSAC antagonist project, primary screen (AID 1156); settings: P. falciparum-infected erythrocytes, osmotic lysis, higher = more signal, called active from +8 up or from −8 down
# [16] = plasmodial surface anion channel blockers, osmotic lysis – cell-based, P. falciparum Indochina, OD700, 18 h, primary screen (AID 1157); settings: P. falciparum Indochina infected erythrocytes, osmotic lysis OD700, 18 h; higher = more signal, called active from +8 up or from −8 down
# [17] = S6 kinase pathway phospho-S6 level changes – cell-based, A549, cytoblot, luminescence, serum-stimulated, primary screen (AID 1158); settings: 5 h, higher = more signal;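 further: serum-stimulated A549 lung adenocarcinoma cells; signal is phosphorylated S6 detected by cytoblot immunostaining with HRP secondary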
# [18] = molecular target: NADPH oxidase 2 (Homo sapiens) (UniProt P04839); assay: compounds shifting NOX2 Amplex Red fluorescence – cell-based, HEK293-NOX2, PMA-stimulated, NOX inhibitor project, primary screen (AID 1159); settings: 45 min, higher = more signal, called active from +8 up or from −8 down; further: test concentration not given here
# [19] = molecular target: NADPH oxidase 4 (Homo sapiens) (UniProt Q9NPH5); assay: compounds shifting NOX4 Amplex Red fluorescence – cell-based, HEK293-NOX4, tetracycline-induced, NOX inhibitor project, primary screen (AID 1160); settings: HEK293-NOX4, Amplex Red H2O2 fluorescence, 45 min; higher = more signal, called active from +8 up or from −8 down
# [20] = molecular target: NADPH oxidase 5 (Homo sapiens) (UniProt Q96PH1); assay: compounds shifting NOX5 Amplex Red fluorescence – cell-based, HEK293-NOX5, NOX inhibitor project, primary screen (AID 1161); settings: HEK293-NOX5, ionomycin, 45 min, higher = more signal
# Chain of NADPH oxidase 5 (Homo sapiens) (Q96PH1 whole entry, looked up): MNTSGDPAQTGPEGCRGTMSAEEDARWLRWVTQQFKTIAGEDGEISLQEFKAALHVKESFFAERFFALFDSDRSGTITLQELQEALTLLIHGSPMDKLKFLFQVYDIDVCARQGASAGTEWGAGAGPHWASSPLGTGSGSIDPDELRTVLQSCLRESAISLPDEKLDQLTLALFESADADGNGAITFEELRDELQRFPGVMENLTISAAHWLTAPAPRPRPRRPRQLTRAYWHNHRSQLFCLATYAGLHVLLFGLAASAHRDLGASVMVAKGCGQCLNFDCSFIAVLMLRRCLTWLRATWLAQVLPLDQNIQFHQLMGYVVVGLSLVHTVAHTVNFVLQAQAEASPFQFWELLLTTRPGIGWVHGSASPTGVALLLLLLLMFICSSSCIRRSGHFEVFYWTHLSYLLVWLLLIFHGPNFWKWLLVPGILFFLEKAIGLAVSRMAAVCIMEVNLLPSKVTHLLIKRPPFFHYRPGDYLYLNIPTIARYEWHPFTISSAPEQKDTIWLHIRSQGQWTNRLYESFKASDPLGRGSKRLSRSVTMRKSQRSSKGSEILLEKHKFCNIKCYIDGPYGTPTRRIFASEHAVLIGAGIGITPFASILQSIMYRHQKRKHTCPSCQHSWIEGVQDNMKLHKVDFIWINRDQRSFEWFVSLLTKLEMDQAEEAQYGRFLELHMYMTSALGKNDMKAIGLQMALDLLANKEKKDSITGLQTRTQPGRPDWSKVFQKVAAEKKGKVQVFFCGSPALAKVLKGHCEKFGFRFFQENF
# Chain of NADPH oxidase 4 (Homo sapiens) (Q9NPH5 whole entry, looked up): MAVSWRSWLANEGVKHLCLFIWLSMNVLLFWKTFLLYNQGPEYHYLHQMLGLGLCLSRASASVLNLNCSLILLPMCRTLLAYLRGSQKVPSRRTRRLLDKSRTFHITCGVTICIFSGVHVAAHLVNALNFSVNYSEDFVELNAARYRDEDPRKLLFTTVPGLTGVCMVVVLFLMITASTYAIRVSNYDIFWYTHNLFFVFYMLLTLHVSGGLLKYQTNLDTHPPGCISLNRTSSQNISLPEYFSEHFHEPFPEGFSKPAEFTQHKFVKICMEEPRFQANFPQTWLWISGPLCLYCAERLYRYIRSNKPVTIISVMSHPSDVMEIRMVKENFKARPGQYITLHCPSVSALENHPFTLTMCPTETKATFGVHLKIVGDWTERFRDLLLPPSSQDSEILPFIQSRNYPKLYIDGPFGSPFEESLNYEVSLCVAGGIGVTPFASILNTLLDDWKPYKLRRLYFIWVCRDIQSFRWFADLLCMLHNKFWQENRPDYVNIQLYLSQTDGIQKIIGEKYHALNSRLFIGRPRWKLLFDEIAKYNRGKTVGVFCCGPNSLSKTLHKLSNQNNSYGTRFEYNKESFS
# Chain of Torsin-1A (Homo sapiens) (O14656 whole entry, looked up): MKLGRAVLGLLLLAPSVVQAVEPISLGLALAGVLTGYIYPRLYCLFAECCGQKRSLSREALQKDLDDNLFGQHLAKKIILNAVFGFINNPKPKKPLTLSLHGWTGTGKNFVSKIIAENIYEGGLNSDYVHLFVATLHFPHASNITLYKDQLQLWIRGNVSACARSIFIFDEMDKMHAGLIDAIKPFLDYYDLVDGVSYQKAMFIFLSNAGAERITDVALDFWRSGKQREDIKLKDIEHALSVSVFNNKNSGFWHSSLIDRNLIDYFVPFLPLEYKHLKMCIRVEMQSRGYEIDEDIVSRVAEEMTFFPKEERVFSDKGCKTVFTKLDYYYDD
# Chain of Streptavidin (Streptomyces avidinii) (P22629 whole entry, looked up): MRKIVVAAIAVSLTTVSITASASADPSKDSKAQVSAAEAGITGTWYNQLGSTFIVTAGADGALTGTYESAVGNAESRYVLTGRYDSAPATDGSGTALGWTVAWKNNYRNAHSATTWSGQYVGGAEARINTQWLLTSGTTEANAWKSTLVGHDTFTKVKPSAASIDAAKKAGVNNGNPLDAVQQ
# Chain of NADPH oxidase 2 (Homo sapiens) (P04839 whole entry, looked up): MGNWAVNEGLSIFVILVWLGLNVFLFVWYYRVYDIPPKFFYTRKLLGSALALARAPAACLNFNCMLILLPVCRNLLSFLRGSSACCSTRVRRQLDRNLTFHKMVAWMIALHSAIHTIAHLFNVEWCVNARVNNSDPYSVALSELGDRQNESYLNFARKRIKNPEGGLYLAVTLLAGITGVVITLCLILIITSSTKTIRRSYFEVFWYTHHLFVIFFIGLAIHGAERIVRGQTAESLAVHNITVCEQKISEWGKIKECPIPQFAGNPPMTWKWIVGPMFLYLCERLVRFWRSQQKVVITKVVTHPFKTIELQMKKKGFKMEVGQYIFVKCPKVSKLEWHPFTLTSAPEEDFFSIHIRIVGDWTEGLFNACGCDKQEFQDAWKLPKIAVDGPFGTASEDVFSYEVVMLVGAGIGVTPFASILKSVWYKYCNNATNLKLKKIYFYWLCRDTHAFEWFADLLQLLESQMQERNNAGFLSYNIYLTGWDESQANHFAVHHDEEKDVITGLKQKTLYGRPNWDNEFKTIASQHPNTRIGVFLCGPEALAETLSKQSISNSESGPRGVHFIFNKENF
SMILES,composite z-score [1],z-score [2],z-score [3],z-score [4],z-score [5],composite z-score [6],composite z-score [7],composite z-score (Torsin-1A (Homo sapiens) [8]),composite z-score (Torsin-1A (Homo sapiens) [9]),composite z-score [10],z-score [11],composite z-score [12],z-score [13],z-score [14],z-score [15],z-score [16],z-score [17],z-score [18],z-score [19],z-score [20]
O=C1N(Cc2ccccc2)c2ccccc2C[C@@]12COC(c1ccc(OCCCO)cc1)=N2,0.82,-3.39 (inactive),-0.576 (inactive),2.41 (inactive),-0.914 (inactive),0.431,0.397,0.492,1.03,0.383,0.0226 (inactive),0.391,25.5 (active),10.1 (active),3.4 (inactive),1.33 (inactive),0.255,-0.231 (inactive),-0.221 (inactive),-1.79
CC(C)(C)OC(=O)CC[C@@]1(C(=O)NCCN2CCOCC2)N=C(c2ccc(OCCCO)cc2)O[C@@H]1c1ccccc1CN=[N+]=[N-],-0.119,0.0704 (inactive),-0.495 (inactive),-0.277 (inactive),0.54 (inactive),1.01,-0.0494,-0.428,0.467,-0.919,-0.936 (inactive),-0.0255,24.4 (active),11.3 (active),0.0031 (inactive),1.21 (inactive),-0.464,0.73 (inactive),1.46 (inactive),1.54
COc1ccc([Si](C)(C)[C@@H]2[C@@H](CC(=O)N3Cc4ccccc4C[C@H]3CO)O[C@]3(C(=O)N(Cc4cccc(N5CCOC5=O)c4)c4ccccc43)[C@H]2C)cc1,0.244,-4.12 (inactive),0.291 (inactive),-0.491 (inactive),-0.318 (inactive),-0.281,-0.0581,0.846,0.737,2.11,-0.207 (inactive),0.647,5.29 (inactive),1.06 (inactive),0.599 (inactive),0.548 (inactive),0.114,-2.65 (inactive),1.1 (inactive),-1.02
Cc1ccc(S[C@]2(C(=O)NCCCN(C)C)CC(=O)N(Cc3ccccc3C(F)(F)F)[C@@H]2c2ccc(CO)cc2I)cc1,-0.379,-1.13 (inactive),0.323 (inactive),-0.464 (inactive),1.66 (inactive),-0.493,0.189,0.22,-0.144,-0.117,-0.527 (inactive),-0.629,3.14 (inactive),0.684 (inactive),0.32 (inactive),0.377 (inactive),-0.579,-0.632 (inactive),-1.08 (inactive),1.96
O=C1C2C=CC(C(O)c3ccc([N+](=O)[O-])cc3)N(Nc3ccccc3F)C2C(=O)N1c1ccccc1 (stereo not given),0.164,-0.631 (inactive),-0.242 (inactive),0.743 (inactive),0.402 (inactive),0.428,0.0028,0.16,0.52,-0.449,-1.36 (inactive),0.0625,9.91 (active),0.885 (inactive),0.458 (inactive),0.586 (inactive),-0.888,-2.54 (inactive),-4.13 (inactive),-3.11
COc1ccc([Si](C)(C)[C@@H]2[C@@H](CC(=O)N3Cc4ccccc4C[C@H]3CO)O[C@]3(C(=O)N(Cc4ccc(N5CCOC5=O)cc4)c4ccccc43)[C@H]2C)cc1,-0.0088,-4.75 (inactive),-0.081 (inactive),0.949 (inactive),-0.888 (inactive),-0.0492,-0.128,0.438,0.702,1.96,0.378 (inactive),-0.0868,8.18 (active),1.59 (inactive),0.374 (inactive),0.892 (inactive),0.982,0.393 (inactive),1.15 (inactive),1.88
Cc1ccc(N2C(=O)c3ccccc3[C@](C)(C(=O)NCCCN(C)C)[C@@H]2c2ccc(CO)cc2)nc1,-0.169,0.368 (inactive),0.414 (inactive),0.0279 (inactive),0.64 (inactive),-0.0986,-0.0983,-1.38,-1.27,-1.01,-0.666 (inactive),-0.0058,1.23 (inactive),0.0681 (inactive),0.386 (inactive),-0.135 (inactive),-0.0873,0.627 (inactive),0.631 (inactive),0.199
CC1CC/C=C\[C@H]2OC34C=CCN(Cc5ccccc5)C(=O)[C@H]3N(CCCCCCO)C(=O)[C@@H]4C2C(=O)O1 (stereo not given in full),-0.523,-0.649 (inactive),2.79 (inactive),0.329 (inactive),0.138 (inactive),-0.871,-0.206,1.4,-0.549,0.06,0.528 (inactive),0.0249,-0.107 (inactive),0.179 (inactive),0.731 (inactive),0.111 (inactive),1.98,1.71 (inactive),0.185 (inactive),2.2
CC(C)NC(=O)[C@@H]1c2ccccc2C(=O)N(Cc2ccccc2C(F)(F)F)[C@H]1c1ccc(CO)cc1,-0.0854,-2.26 (inactive),-0.949 (inactive),-0.179 (inactive),1.71 (inactive),-0.962,-0.169,-0.371,0.0029,-0.214,0.0029 (inactive),-0.556,2.58 (inactive),0.0744 (inactive),1.32 (inactive),0.596 (inactive),-0.262,1.21 (inactive),-0.805 (inactive),-1.97
COCC(=C=CC[C@H](O)c1ccccc1OCCO)C[C@H](O)COCc1ccccc1,1.16,-0.729 (inactive),1.27 (inactive),5.1 (inactive),0.497 (inactive),0.259,0.0541,1.29,1.13,1.73,-0.186 (inactive),0.131,9.07 (active),1.07 (inactive),0.287 (inactive),0.896 (inactive),-0.408,0.0204 (inactive),-1.22 (inactive),-1.92
COCCOC(=O)N1C(=O)[C@@]2(c3cc(C#CC4(O)CCCCCC4)ccc31)[C@H](c1ccc(O)cc1)N1[C@H](c3ccccc3)[C@H](c3ccccc3)OC(=O)[C@H]1[C@@H]2C(=O)N1CCCCCCC1,0.357,-0.844 (inactive),0.887 (inactive),0.484 (inactive),-0.125 (inactive),-0.215,-0.0631,0.123,0.275,1.09,0.341 (inactive),1.08,1.13 (inactive),0.928 (inactive),0.0786 (inactive),0.166 (inactive),-0.363,1.61 (inactive),0.0838 (inactive),1.41
CCOC(=O)C1=CC[C@@H](c2ccc(OC)cc2)N(S(=O)(=O)c2ccc(C)cc2)[C@H]1CC,0.174,-5.57 (inactive),-0.785 (inactive),-0.882 (inactive),-0.0915 (inactive),1.53,0.152,0.318,0.714,0.964,0.938 (inactive),-0.0018,2.22 (inactive),-0.258 (inactive),-1.07 (inactive),-1.62 (inactive),1.27,0.0165 (inactive),-0.911 (inactive),0.209
CC(C)(C)N1CC=CC23O[C@@H]4C=CCOC(=O)[C@@H]4[C@H]2C(=O)N(CCO)[C@@H]3C1=O (stereo not given in full),-0.887,0.262 (inactive),1.7 (inactive),0.744 (inactive),1.07 (inactive),-1.61,-0.32,-2.49,-1.07,-0.863,-0.476 (inactive),-0.0967,0.55 (inactive),0.184 (inactive),0.0221 (inactive),0.526 (inactive),-0.694,1.09 (inactive),1.32 (inactive),1.59
CN1C(=O)C2C(C3CC3)C=C3CN(Cc4cccc(Cl)c4)[C@@H]([C@@H](O)Cc4ccccc4)C3C2C1=O (stereo not given in full),-0.103,-1.85 (inactive),-0.0257 (inactive),5.58 (inactive),0.349 (inactive),0.599,-0.0221,0.667,0.342,1.78,1.14 (inactive),0.2,8.18 (active),1.25 (inactive),1.57 (inactive),0.918 (inactive),0.775,-0.38 (inactive),0.0765 (inactive),0.168
COC(=O)[C@@]1(Cc2ccc(OC)cc2)[C@H]2c3cc(C(=O)N4CCCC4)n(Cc4c(CO)[nH]cc(C)c4=O)c3C[C@H]2CN1C(=O)c1ccccc1,0.702,-1.1 (inactive),-0.101 (inactive),0.37 (inactive),1.41 (inactive),1.51,0.0569,0.272,1.25,-0.65,-0.552 (inactive),0.213,0.843 (inactive),-0.163 (inactive),0.455 (inactive),-1.46 (inactive),2.57,0.753 (inactive),0.386 (inactive),-4.96
COc1ccc(C(=O)Nc2ccc3c(c2)[C@@]2(O[C@H](CCO)[C@@H]([Si](C)(C)c4ccc(OC)cc4)[C@@H]2C)C(=O)N3Cc2ccccc2)cc1,0.0753,-8.09 (active),-0.0986 (inactive),5.6 (inactive),-0.352 (inactive),0.0576,0.288,-0.193,0.46,1.93,-0.134 (inactive),0.778,3.2 (inactive),0.98 (inactive),0.768 (inactive),-0.188 (inactive),0.721,-4.96 (inactive),-1.62 (inactive),0.371
